Most compounds without a hit are left out; they make up all but 2.4% or so of the library.
Casp7 inh = blocks human caspase-7 allosterically or competitively. P55210. recombinant caspase-7, Ac-DEVD-AFC fluorescence rate. Potency, µM (doses to about 57.5 µM), inactives show at the highest dose activity change, negative = inhibition, usual class: inhibitors. 0.02% of 75,000 active; active means well fitted inhibition curve with a large enough effect in the main read-out, with a control signal flat, not every such curve was filed as active; inconclusive means small, poorly fitted or top-dose-only effect, or a change in a side signal; further: % of control where 0% means no effect
Tau filament bind = tau filament binding; P10636; recombinant tau filaments, thioflavin S fluorescence, 15 h; filaments grown with octadecylsulfate alongside compound; Potency, µM (doses to about 57.1 µM), for inactives: at the highest dose activity change, negative = inhibition; 2% of 71,000 active; AID 596;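 further: on the % scale 0 is the no-effect control and ±100 the full control effect; actives lower thioflavin S fluorescence by blocking filaments or displacing dye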
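Quantitative HTS: thioflavine S signal from ODS-induced tau filaments, excited at 450 nm, emission 510 nm. Conditions: 1 uM tau, 30 uM ODS, 15 h at 37 C, pH 7.4.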
15-hLO-2 inh = 15-hLO-2 (ALOX15B) enzyme inhibition | O15296 | 0.56% of 110,000 active | Potency, µM (top dose mostly 57.1 µM), inactives show at the highest dose activity change, negative = inhibition, hits mostly inhibitors | AID 881 | purified 15hLO-2, xylenol orange hydroperoxide absorbance; further: on the % scale 0 is the no-effect control and ±100 the full control effect; nearly all actives have a fitted effect of over 60% in size
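Screening format was qHTS against 50 nM purified 15hLO-2 in Hepes pH 7.5 with detergent. Activity follows hydroperoxide formation from 45 uM arachidonic acid, measured as 573:405 nm absorbance ratio of the ferric-xylenol orange complex.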
Hsp90 Hop PPI = changes Hsp90-Hop TPR2A binding signal, up or down | AlphaScreen TPR2A-His6 binding biotin-Hsp90 C-terminal peptide | Potency, µM (series often up to 57 µM), for inactives: at the top dose activity change, negative = inhibition | 0.44% of 71,000 active | AID 595; active means well fitted curve in either direction with a large enough effect; inconclusive means small, poorly fitted or top-dose-only effect, or another doubt; further: on the % scale 0 is the no-effect control and ±100 the full control effect
15-hLO inh = 15-hLO (ALOX15) enzyme inhibition; Potency, µM (series often up to 57.1 µM), for inactives: at the highest dose activity change, negative = inhibition, hits mostly inhibitors; 1.4% of 74,000 active; purified 15hLO-1, xylenol orange hydroperoxide absorbance; further: on the % scale 0 is the no-effect control and ±100 the full control effect; nearly all actives have a fitted effect of over 55% in size
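Readout: Fe(III)-xylenol orange absorbance, 573-to-405 nm ratio as reaction progress. Enzyme 40 nM purified human 15hLO-1, substrate 50 uM arachidonic acid, 6 min RT after 15 min compound preincubation; Hepes pH 7.5 buffer with Triton X-100.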
Casp1 inh = blocks human caspase-1 allosterically or competitively; P29466; Caspase-1 enzyme, Ac-WEHD-AFC fluorogenic rate; Potency, µM (titrated, usually from 57.5 µM), for inactives: top-dose activity change, negative = inhibition, actives largely listed as inhibitors; 0.03% of 75,000 active; AID 900;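 further: plate controls were vehicle for no effect and no substrate for full effect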
The depositor's hits bear a star; ? = inconclusive; . = no result shown; ! = not confirmed by another sample; [ ] = another dose, or the depositor's remark. Unless noted, the call rests on the fitted dose curve; in most records, active means well fitted curve in the direction sought with a large enough effect; inconclusive means small, poorly fitted or top-dose-only effect, or another doubt; inactive means no such curve, though single readings can be large; an effect the other way counts as inactive or inconclusive. Potency means the concentration at half of the fitted maximal effect.

SMILES	Casp7 inh	Tau filament bind	15-hLO-2 inh	Hsp90 Hop PPI	15-hLO inh	Casp1 inh
Cc1ccccc1-c1nc(N2CCNCC2)c2ccccc2n1	-4%	-4%	7%	-1%	3%	-2%
Cc1ccc(NC(=O)CSC(N)=O)cc1Cl	0%	12%	?	?	?	1%
CCc1ccc2c(c1)[C@]1(C(=O)N2)[C@@H]2C(=O)N(Cc3ccccc3)C(=O)[C@@H]2[C@@H]2CCCN21	-17%	20µM*	-14%	-10%	-9%	-3%
O=C(O)c1cc(N=Nc2ccc([N+](=O)[O-])cc2)ccc1O	4%[11.5 µM]	32µM*!	-6%[11.4 µM]	-28%[11 µM]	0%[11.4 µM]	-2%[11.5 µM]
CCCc1[nH][nH]c(=O)c1C(c1ccccc1)C(C#N)C#N (stereo not drawn)	-1%	-1%	-7%	0%	-5%	1%
CCn1c2ccccc2c2nnc(SCc3ccccc3)nc21	-8%	-22%	.	-7%[2.3 µM]	-4%	-4%
CN1CCc2cc(O)c(O)cc2[C@H](c2ccccc2)C1	-2%	5%	?	-15%	4%	2%
COc1ccccc1NC(=O)N(Cc1ccco1)Cc1cc2ccc(C)c(C)c2[nH]c1=O	-5%	41%	13%	-10%	-25%	?
CCOc1ccc(-c2[nH]ncc2Oc2ccccc2OC)c(O)c1	-8%	?	7%	-10%	-25%	-4%
O=C(CSc1nnc(C2CC2)n1Cc1ccccc1)c1cc2ccccc2o1	-3%	10µM*	-23%	-9%	-5%	-4%
Nc1nc2nccc(-c3ccc(Cl)cc3)n2n1	-1%	1%	0%	-17%	9%	-1%
CCc1ccc2nc(NC3=NCN(CCCN4CCOCC4)CN3)nc(C)c2c1	-1%	28%	.	-3%	5%	-1%
O=C(COC(=O)c1cc(-c2cccs2)nc2ccccc12)NCc1ccco1	?	16µM*	?	6%	-18%	.
CC(=O)O[C@]1(C)CC[C@]23CC1C(C)(C)C2CC[C@@H]3C (stereo partly drawn)	1%	.	20%	.	25µM*	2%
C=CCn1c(/N=C/c2ccc(N(C)C)cc2)nc2ccccc21	-16%	-1%	8%	-8%	5%	-14%
CCOC(=O)c1ccc(CC(=O)c2oc3cc(O)ccc3c2C)o1	?	8%	?	-12%	20µM*	?
CCn1c(SCC(=O)c2ccc(O)c(O)c2)nnc1-c1ccccc1OC	-6%	-13%	-14%	-7%	16µM*	0%
CN1C(=O)CC(N2CCN(CC(N)=O)CC2)C1=O (stereo not drawn)	.	.	-6%	.	.	.
CCCOC(=O)c1ccc(Oc2cn[nH]c2-c2ccc(OC)cc2O)cc1	-8%	13µM*	16%	7%	-29%	-3%
CC1=NN(C(=O)c2ccncc2)C(=O)[C@@H]1N=Nc1ccc2ccccc2c1	-1%[11.5 µM]	1.6µM*	-11%[11.4 µM]	-19%[11 µM]	0%[11.4 µM]	0%[11.5 µM]
CCc1cc(C=NC2CCCCC2)c(O)s1	-2%	-3%	-15%	-11%	13µM*	2%
CC1=C(C(=O)Nc2cc(-c3cccc(F)c3)[nH]n2)C2(CCCCC2)OC1=O	?	13µM*	0%	-6%	-4%	-2%
CCCCc1cc(=O)oc2cc(C)c(CN3CCCC3)c(O)c12	-18%	20µM*	-2%[2.29 µM]	-9%	13µM*	-9%
CN1CCN(c2ncncc2-c2ccc(N(C)C)cc2)CC1	-2%	-25%	6%	-14%	-17%	-1%
CCOC(=O)C1=C(C)NC(C)=C(C(=O)OCC)C1c1cn(-c2ccccc2)nc1-c1ccco1	.	.	-17%	.	.	.
SMILES	Casp7 inh	Tau filament bind	15-hLO-2 inh	Hsp90 Hop PPI	15-hLO inh	Casp1 inh
O=S(=O)(O)c1ccc2cc(N=Nc3cc(S(=O)(=O)O)c4cccnc4c3O)ccc2c1	-6%[11.5 µM]	7%[11.4 µM]	38%[11.4 µM]	?	39%[11.4 µM]	-1%[11.5 µM]
COc1ccc(-c2csc3c2[N+]2=CCC=C2C3=O)cc1	1%[11.5 µM]	3.2µM*	-2%[11.4 µM]	-11%[11 µM]	-2%[11.4 µM]	-6%[11.5 µM]
O=C(O)CC1(CC(=O)O)Nc2ccccc2SC1=O	1%[11.5 µM]	7%[11.4 µM]	-3%[11.4 µM]	-3%[11 µM]	-6%[11.4 µM]	-1%[11.5 µM]
CN(Cc1ccccc1)C(=O)N[C@@H](Cc1ccccc1)C(=O)O	-1%	0%	-1%	1%	3%	0%
Nc1ccccc1Nc1ccncc1[N+](=O)[O-]	.	.	-11%	.	.	.
Cc1cccc(OCc2n[nH]c(=S)o2)c1	-1%	-9%	-5%	-6%	?	-2%
CC(C)(C)c1ccc(O)c(O)c1	1%	3%	5µM*	-10%	4µM*	-1%
COc1cc(N=c2ssnc2Cl)c(OC)cc1Cl	.	.	25µM*	.	.	.
Cc1ccccc1Nc1nc(-c2sc(NC(=O)c3ccccc3)nc2C)cs1	.	.	-1%	.	.	.
COc1ccc2[nH]cc(CCNc3cc(-c4cccnc4)ncn3)c2c1	-3%	-18%	?	-16%	20µM*	-5%
CCOC(=O)CCc1c(C)nc2cc(C3CCCN(C(=O)OC(C)(C)C)C3)[nH]n2c1=O (stereo not drawn)	0%	-5%	-5%	2%	7%	1%
CCC(C)n1cnc2c(c1=O)c1nc3ccccc3nc1n2Cc1ccc2c(c1)OCO2 (stereo not drawn)	-6%	3.2µM*	?	3%	-17%	-12%
O=C(COC(=O)c1cnccn1)Nc1ccc(Cl)cc1	-2%	?	.	-4%	-1%	-1%
CS(=O)(=O)N1CCC2(CC1)CN(C(=O)Nc1ccccc1)C2	-2%	-9%	28%	1%	0.5µM*	-2%
CC(C)[C@H](NC(=O)NCCc1ccccc1)C(=O)O	.	.	4%	.	.	.
CCOc1ccccc1N1CCN(S(=O)(=O)c2cccc3nsnc23)CC1	-4%	20µM*	-4%	-12%	2%	-1%
COc1ccc2c(c1)Cc1sc(NC(=O)c3cccs3)nc1-2	?	25µM*	4%	-6%	32µM*	32µM*
O=C1c2ccccc2C(=O)C1c1ccc2ccccc2n1	0%	0.63µM*	-16%	?	-21%	-2%
Nc1cc(N)nc(SCC(=O)NNC(=O)c2ccc(Cl)cc2)n1	.	.	10%	.	.	.
c1ccc2c(c1)nnn2Cc1nnc2sc(-c3ccc4c(c3)OCCO4)nn12	0%	6%	3%[2.29 µM]	-2%	13µM*	0%
OCCN(C=NC1=NN(c2cccc(C(F)(F)F)c2)CC1)CCO	.	.	25µM*	.	.	.
O=C(COC(=O)c1cc(-c2ccco2)nc2ccccc12)NCc1ccc2c(c1)OCO2	?	13µM*	.	-1%	?	?
O=C(O)/C=C\c1c2ccc(=O)c(O)c-2oc2c(O)c(O)ccc12	-20%[11.5 µM]	5µM*	?	?	1.6µM*	-6%[11.5 µM]
CC(C)=CCC/C(C)=C/C=O	0%	9%	2%	0%	-15%	0%
O=C(O)CCc1ccc(-c2ccccc2)n1-c1cccc(O)c1	0%	-14%	2%[2.29 µM]	-10%	10µM*	?

Screens (PubChem BioAssay)
